PubChem BioAssay AID2401 (Southern Research Specialized Biocontainment Screening …, 2010)
The campaign covered roughly 2,200 compounds. About 530 (24%) were called active.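 The calls were made as follows: active = inhibition above a set limit at one or more concentrations of the dose series; inactive = inhibition under that limit at every dose.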 Only a sample is shown. A call without a number means that no potency is given here. Potency and affinity values are given separately.

Test: S. Typhimurium nonspecific reporter signal inhibition – Salmonella Typhimurium, GFP fluorescence, counter-screen for PhoP regulon inhibitor project, dose response (AID 2401);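 also: S. typhimurium with Mg-insensitive nmpC-GFP reporter grown at 10 µM Mg2+; drop in reporter fluorescence reflects general culture growth inhibition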
Conditions: 4 h; series mostly up to 150 µM

Compound	outcome
CNc1nc(Sc2ccccc2)cc(C(F)(F)F)n1	inactive
Cc1cc(C)c2nc(NNC(=O)c3ccc(S(=O)(=O)N4CCCCC4)cc3)sc2c1	inactive
O=S(=O)(Cc1ccccc1Cl)N1CCN(Cc2ccc3c(c2)OCO3)CC1	inactive
COc1ccccc1CNc1nc2nc(C)c(C)c(=O)n2[nH]1	inactive
COc1ccc(CCNC(=S)Nc2cccc3ccccc23)cc1	inactive
Brc1cccc(CNCc2cccs2)c1	inactive
COc1cc(CNCc2cccs2)cc(Br)c1OC	inactive
Cc1cccc(Nc2ncccc2C(=O)NCc2cccs2)c1C	inactive
Cn1c(=O)c(=O)n(C)c2cc(S(=O)(=O)Nc3ccc4c(c3)OCCO4)ccc21	inactive
COc1ccc(/C=N/NC(=O)CC(=O)NCc2cccnc2)cc1	inactive
CC(=O)Nc1ccc(C(=O)N2CCN(C(=O)c3ccco3)CC2)cc1	inactive
COc1ccc(S(=O)(=O)Nc2ccc(F)c(F)c2)cc1Cl	inactive
OC(COc1ccc2c(c1)CCC2)Cn1cnc2ccccc21 (stereo unspecified)	inactive
O=C(Nc1cccc(Cl)c1)Nc1ccc2c(c1)OCO2	inactive
O=S1(=O)CC(O)C(Nc2ccccc2Cl)C1 (stereo unspecified)	inactive
NC(=O)c1ccccc1N=Cc1ccccn1	inactive
CCCc1cc(=O)oc2cc(OCC(=O)N3CCc4ccccc43)ccc12	inactive
CN1CCCC(OC(=O)c2ccc(Cl)cc2)C1 (stereo unspecified)	inactive
O=C(/C=C\c1ccco1)Nc1nc(-c2ccccc2)cs1	inactive
Cc1cc(C)c2c(c1)NC(=O)C2(O)CC(=O)c1cccs1 (stereo unspecified)	inactive
O=C(c1ccc(-c2ccccc2)cc1)c1ccccc1C(=O)N1CCOCC1	inactive
COc1ccc(/C=C/C(=O)NC(=S)NNC(=O)c2cnccn2)cc1	inactive
N#Cc1c(NC(=O)c2cnccn2)sc2c1CCCC2	inactive
CC(=O)C1=C(C)NC(SCSc2ccccc2)=C(C#N)C1c1cccnc1 (stereo unspecified)	inactive

Compound	outcome
CC(=O)NC1C(c2nc3ccccc3s2)=C(c2ccccc2)C(=O)N1c1ccc(C)cc1 (stereo unspecified)	inactive
COc1cccc(-c2nc(-c3ccc(Br)o3)no2)c1	inactive
CCc1ccc(OCC(=O)Nc2ccc(-c3cc4ccccc4oc3=O)c(OC)c2)cc1	inactive
Oc1ccc(/C=N/n2cnn(Cc3ccccc3Cl)c2=S)c(O)c1	inactive
Oc1ccc(/C=N/NC2=NCCCCC2)c(O)c1	inactive
CC(=O)Nc1cc(N=Cc2ccc(O)cc2O)c(Cl)cc1Cl	inactive
O=C(O)CCS(=O)(=O)c1ccc(-c2ccccc2)cc1	inactive
O=C(c1ccco1)c1cn(CC(=O)N2CCCc3ccccc32)c2ccccc12	inactive
Cc1ccc([N+](=O)[O-])cc1NC(=O)CN(C(=O)c1ccc(Cl)cc1)C1CCCCC1	inactive
O=C(/C=C/c1ccccc1)N/C(=C/c1ccccc1)C(=O)N1CCOCC1	inactive
COc1cc(OC)cc(C(=O)N[C@H](C(=O)OCC(=O)Nc2ccc(C(N)=O)cc2)C(C)C)c1	inactive
O=C(N/N=C/c1ccc(O)cc1O)C(=O)N/N=C/c1ccc(O)cc1O	inactive
CC1C(=O)NN=C1C(=O)N/N=C\c1ccc(O)cc1O (stereo unspecified)	inactive
O=C(NCCN1CCOCC1)c1ccc2ccccc2c1	inactive
CC(CN1CCOCC1)C(=O)c1ccccc1 (stereo unspecified)	inactive
Cc1ccc(-c2n[nH]c(=S)n2/N=C/c2cc3c(cc2[N+](=O)[O-])OCO3)cc1	inactive
O=Cc1cccn1Cc1ccccc1[N+](=O)[O-]	inactive
CCCn1c(/N=C/c2ccc3c(c2)OCO3)nc2ccccc21	inactive
C(=N\N1CCN(Cc2ccccc2)CC1)/c1cccnc1	inactive
COC(=O)c1sccc1N/N=C(\C)c1ccc(F)c(Cl)c1	inactive
Cc1cccc2nc(CSc3nc4ccccc4o3)cn12	inactive
Nc1nc(Nc2ccc(Cl)cc2)n[nH]1	inactive
Cn1c(SCC(=O)NC(=O)c2cccc([N+](=O)[O-])c2)nnc1-c1ccc(F)cc1	inactive
O=C(NNc1c2ccccc2nc2ccccc12)c1ccccc1O	inactive

Compound	outcome
Cc1cc(C)c(NC(=S)NC(=O)c2ccc(-c3ccccc3)cc2)c(C)c1	inactive
O=C(CSc1nnc(-c2cccnc2)o1)OC1CCCCC1	inactive
CCC(C)C(NC(=O)OCc1ccccc1)C(=O)OCN1C(=O)c2ccccc2C1=O (stereo unspecified)	inactive
Cc1cc(C2=NNC(=NC3CC3)SC2)c(C)n1-c1ccccc1	inactive
CCn1c(CNC(=O)COc2ccc(C(C)C)cc2)nnc1SCC(=O)Nc1ccccc1	inactive
Clc1ccc(CNc2ccc(CNc3ncn[nH]3)cc2)cc1	inactive
Cc1cc(C(=O)N2CCN(C/C=C/c3ccccc3)CC2)no1	inactive
N#CC1(C#N)COC23CCCCC2C1(C#N)C(=N)O3 (stereo unspecified)	inactive
CCCc1nn(C)c2c1C(c1cccnc1)C(C#N)=C(N)O2 (stereo unspecified)	inactive
CCSc1nnc(NC(=O)Cc2cccc(OC)c2)s1	inactive
O=C(COC(=O)c1n[nH]c2ccccc12)NC(=O)NC12CC3CC(CC(C3)C1)C2	inactive
C#CCOc1c(Cl)cc(/C=N/O)cc1OC	inactive
Cc1ccc(N(CC(=O)N/N=C/c2ccco2)S(=O)(=O)c2ccccc2)cc1	inactive
O=C(Nc1cccnc1)c1cc(F)cc(F)c1	inactive
Cc1[nH]c2ccccc2c1C1=NNC(=Nc2ccc(F)cc2)SC1	inactive
O=C(CCC(=O)c1cccs1)OCC(=O)N1CCN(S(=O)(=O)c2ccccc2)CC1	inactive
CCOC(=O)CCC(NC(=O)c1ccc(NCN2C(=O)CCC2=O)cc1)C(=O)OCC (stereo unspecified)	inactive
Cc1ccc(S(=O)(=O)NCc2ccc(C(=O)N3CCN(c4ccccn4)CC3)cc2)cc1	inactive
COCCNCCOc1ccccc1-c1ccccc1	inactive
O=C(NCc1ccco1)c1cccc(Nc2nc3ccc(Br)cc3[nH]2)c1	inactive
Cc1ccc(C)c(-c2nc3ccc(N)cc3[nH]2)c1	inactive
Nc1cc(N)cc(-c2nc3ccccc3[nH]2)c1	inactive
O=C(OCC1O[C@@H](OC(=O)c2cc(O)c(O)c(O)c2)[C@@H](OC(=O)c2cc(O)c(O)c(O)c2)[C@@H](OC(=O)c2cc(O)c(O)c(O)c2)[C@@H]1OC(=O)c1cc(O)c(O)c(O)c1)c1cc(O)c(O)c(O)c1 (stereo partly specified)	inactive
